Bioassay records: PubChem, Broad Institute
Shown are actives, neighbours in structure and some others; about 1.5% of the full set was active somewhere.
dFosB activator – activators of mouse delta FosB homodimer; P13346; purified delta FosB, TAMRA-CDK5 oligo fluorescence polarization; percent of positive-control signal above neutral wells; activation, % at 25 µM; 340,000 tested, 0.99% active;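 active = mean activation above about 17%, with every replicate also reaching it, limit read from the data, passing the limit was not always enough; inconclusive = only one of the two conditions met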
RAD52 anneal inh – inhibitors of human RAD52 DNA annealing | inhibition, % at 18.7 µM | 360,000 tested, 0.46% active | AID 651710 | recombinant RAD52 DNA annealing, FRET fluorescence | P43351;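 active = every replicate showing at least 50% inhibition; inconclusive = mean inhibition at least 50% but not in every replicate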
Target sequence (P43351 whole entry, looked up): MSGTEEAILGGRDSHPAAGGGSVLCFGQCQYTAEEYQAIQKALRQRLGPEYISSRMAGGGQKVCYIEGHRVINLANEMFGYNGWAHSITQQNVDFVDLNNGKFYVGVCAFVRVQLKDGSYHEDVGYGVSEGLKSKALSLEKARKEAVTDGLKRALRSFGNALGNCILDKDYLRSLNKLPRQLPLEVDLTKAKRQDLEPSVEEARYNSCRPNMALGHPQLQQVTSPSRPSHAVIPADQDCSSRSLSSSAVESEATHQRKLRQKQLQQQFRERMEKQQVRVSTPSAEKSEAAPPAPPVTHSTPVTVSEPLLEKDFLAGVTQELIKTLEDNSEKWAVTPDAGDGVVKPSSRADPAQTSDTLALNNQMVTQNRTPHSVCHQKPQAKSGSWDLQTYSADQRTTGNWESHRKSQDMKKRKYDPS
N-glyco inh – N-linked glycosylation inhibition; D54 ERlucT glycosylation luciferase reporter, 24 h; percent of 100 nM tunicamycin response; reporter increase, % at 12.5 µM; 360,000 tested, 0.23% active;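 active = mean luciferase reporter signal, scaled so untreated is 0 and the glycosylation-blocking control 100, at or above a set limit in every replicate; inconclusive = mean reaches the limit but not every replicate does; inactive = mean below the limit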;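 note: luciferase carries N-glycosylation sites so blocking glycosylation raises the light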
CFTR F508del cor – CFTR F508del correction in bronchial cells; CFBE cells, YFP halide quenching; stimulated with forskolin plus potentiator P3; % fluorescence drop versus neutral controls; activity (quench increase), % at 7.58 µM; 350,000 tested, 0.36% active;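 active = mean added fluorescence quench of at least 8% versus neutral control, with both replicates also reaching 8%; inconclusive = only one of the mean or replicate conditions met; inactive = mean below 8% and not both replicates reaching 8%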;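 note: cells transiently co-express mutant CFTR-F508del with the halide-sensitive YFP; corrector assay measuring rescue of mutant channel to the surface after 24 h compound exposure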
RAD54 branch – inhibitors of human RAD54 branch migration. Q92698. RAD54 Holliday junction branch migration, FAM/BHQ fluorescence. inhibition, % at 10.4 µM. 360,000 tested, 0.14% active. AID 602329;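 active = mean normalized replicate activity at least 40 and at least half of replicates scoring 40 or more; inconclusive = only one of the two criteria met; inactive = mean below 40 and under half of replicates reaching 40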;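 note: inhibitors cause a drop in the FAM fluorescence signal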
PvdQ acylase – blocks Pseudomonas aeruginosa PvdQ acylase activity. purified PvdQ acylase, fluorescence plate reader. inhibition, % at 10 µM. 340,000 tested, 0.063% active; in the data active = inhibition above about 30%, passing the limit was not always enough; inconclusive = no clear call, values can overlap the other calls
Each line names hits and unclear results; the compound was inactive in the other large screens; ! = a repeat was not active.

C=CCNc1nc(Nc2ccc([N+](=O)[O-])cc2)nc(N2CCCC2)n1	dFosB activator 62 (no result: RAD52 anneal inh, CFTR F508del cor, RAD54 branch)
Cc1ccccc1S(=O)(=O)N1[C@@H]2CNC[C@H]1C2c1ccc(-c2ccccc2)cc1 (stereo partly specified)	RAD52 anneal inh 54.9! (no result: dFosB activator, N-glyco inh, RAD54 branch, PvdQ acylase)
CC(=NNC(=O)c1ccncc1)c1ccccc1O	none
Cc1ccc(NC(=O)NCC2CCN(Cc3cccc(Cl)c3)CC2)cc1Cl	dFosB activator 20
C[C@@H]1O[C@@H](OC[C@H]2O[C@@H](Oc3cc(O)c4c(=O)cc(-c5ccc(O)c(O)c5)oc4c3)[C@H](O)[C@@H](O)[C@@H]2O)[C@H](O)[C@H](O)[C@H]1O	none (no result: RAD52 anneal inh, CFTR F508del cor)
CN1CCCCN2[C@H](CO)[C@@H](c3ccc(/C=C/c4ccccc4)cc3)[C@H]2C1	RAD52 anneal inh 53 (no result: dFosB activator, N-glyco inh, PvdQ acylase)
CC(C)NC(=O)Nc1ccc2c(c1)C(=O)N([C@@H](C)CO)C[C@H](C)[C@H](CN(C)C(=O)NC1CCCCC1)O2	none (no result: dFosB activator, N-glyco inh, PvdQ acylase)
COCCNC(=O)C1CCCN(C(=O)c2ccc3sccc3c2)CC1 (stereo unspecified)	CFTR F508del cor 8.5 (no result: dFosB activator, PvdQ acylase)
O=C(NC1CCCC1)[C@H]1N[C@H]2c3ccc(-c4cccc(F)c4)c(=O)n3C[C@H]2[C@@H]1CO	RAD52 anneal inh 58 (no result: dFosB activator, N-glyco inh, RAD54 branch, PvdQ acylase)
CCOc1cc2[nH]c(=S)n(CCc3ccc(OC)c(OC)c3)c(=O)c2cc1OCC	none (no result: RAD52 anneal inh, CFTR F508del cor)
Cc1ccc(S(=O)(=O)NCCCNS(=O)(=O)c2ccc(C)cc2)cc1	CFTR F508del cor 20
CN(C)S(=O)(=O)c1ccc(N2CCCC2)c(C(=O)Nc2nc3ccc(F)cc3s2)c1	N-glyco inh 63
Nc1nc(-c2ccccc2)cc(-c2ccccc2O)n1	N-glyco inh 35 (no result: RAD52 anneal inh, CFTR F508del cor)
O=C(NC1CCCC1)c1cc(Cl)ccc1[N+](=O)[O-]	PvdQ acylase 94 (no result: CFTR F508del cor, RAD54 branch)
COc1ccc(NC(=O)c2nc(C)c(C3(C)CC(c4ccccc4)=NO3)s2)cc1 (stereo unspecified)	CFTR F508del cor 14.3
CCOc1ccccc1NC(=O)CN(c1ccc(OC)cc1)S(=O)(=O)c1c(C)noc1C	N-glyco inh 34 (no result: RAD52 anneal inh, CFTR F508del cor)
C[C@H](NC(=O)C[C@H]1C[C@@H]2c3cc(NC(=O)Cc4ccncc4)ccc3O[C@@H]2[C@@H](CO)O1)c1ccccc1	none (no result: dFosB activator, N-glyco inh, PvdQ acylase)
CN(C)c1ccc2c(c1)OC(N)=C(C#N)C2c1cccc(F)c1 (stereo unspecified)	none (no result: RAD52 anneal inh, CFTR F508del cor)
Cc1ccnc2nc(C(=O)Nc3cc(Cl)ccc3N3CCOCC3)nn12	N-glyco inh 41 (no result: RAD52 anneal inh, CFTR F508del cor)
COCC(=O)N[C@@H]1C=C[C@H](CC(=O)NCc2ccc(Cl)cc2)O[C@H]1CO	none (no result: dFosB activator, N-glyco inh, PvdQ acylase)
CCn1nc(C)c(NC(=O)/C=C/c2ccc(OC)c(COc3ccc(Cl)cc3Br)c2)c1C	dFosB activator 207 (no result: RAD52 anneal inh, CFTR F508del cor)
COc1ccc(CNC(=O)Cn2ncn3cccc3c2=O)cc1	none (no result: dFosB activator, N-glyco inh, RAD54 branch, PvdQ acylase)
Cn1c(=O)cc(OCC(=O)NC2CCCCC2)c2ccccc21	none (no result: RAD52 anneal inh, CFTR F508del cor)
CCOC(=O)c1ccc(NC(=O)c2ccccc2[N+](=O)[O-])cc1	none (no result: RAD52 anneal inh, CFTR F508del cor)
Cc1cc(O)cc2c1C1CCC3(C)C(=O)CCC3C1C=C2 (stereo unspecified)	CFTR F508del cor 8.3 (no result: RAD54 branch)
O=C(C[C@H]1C[C@@H]2c3cc(NC(=O)Nc4ccccc4F)ccc3O[C@@H]2[C@H](CO)O1)NC1CCCC1	none (no result: dFosB activator, N-glyco inh, PvdQ acylase)
N#Cc1cccc(-c2ccc(C3[C@@H]4CN(Cc5ccccc5F)C[C@H]3N4)cc2)c1 (stereo partly specified)	RAD52 anneal inh 83! (no result: dFosB activator, N-glyco inh, RAD54 branch, PvdQ acylase)
C[C@@H]1CCCCO[C@H](CN(C)Cc2ccc3c(c2)OCO3)[C@H](C)CN([C@H](C)CO)C(=O)c2cc(NC(=O)Nc3cccc4ccccc34)ccc2O1	none (no result: dFosB activator, RAD52 anneal inh, N-glyco inh, PvdQ acylase)
CCOc1ccc(C(=O)NCC(=O)NNC(=O)c2cc(C)oc2C)cc1OCC	CFTR F508del cor 16
COc1ccc(-c2cc(C)no2)cc1S(=O)(=O)N(C)c1cccc(C)c1	none
O=C(c1ccco1)N1N=C(c2cccs2)CC1c1ccccc1O (stereo unspecified)	dFosB activator 27 (no result: N-glyco inh)
C[C@@H]1CN([C@@H](C)CO)C(=O)c2cccc(NS(=O)(=O)c3cn(C)cn3)c2O[C@@H]1CN(C)C(=O)Nc1ccc2c(c1)OCO2	none (no result: dFosB activator, N-glyco inh, PvdQ acylase)
C[C@H]1CN([C@@H](C)CO)C(=O)c2cc(C#CC3CC3)cnc2O[C@@H]1CN(C)C(=O)C1CCCCC1	none (no result: dFosB activator, RAD52 anneal inh, N-glyco inh, RAD54 branch, PvdQ acylase)
CN1/C(=C\C=C(/C#N)C(=O)Nc2ccc(Cl)cc2)C(C)(C)c2ccccc21	none (no result: RAD52 anneal inh, CFTR F508del cor, RAD54 branch)
Cc1ccc2nc(NNC(=O)c3ccc4c(c3)OCCO4)sc2c1	none
CN1[C@@H]2c3ccc(C4=CCCCC4)c(=O)n3C[C@H]1[C@H](CO)[C@H]2C(=O)NCc1cccc(F)c1	none (no result: dFosB activator, N-glyco inh, PvdQ acylase)
